Screening data (PubChem BioAssay)
NSD2 HMT inh: NSD2 histone methyltransferase inhibitors, primary screen, biochemical, AlphaScreen, single concentration, set 2 | NSD2 peptide methylation, 120 min | AID 743445, 2014 | actives 0.54% (n = 310,000) | Histone-lysine N-methyltransferase NSD2 (Homo sapiens), O96028 | inhibition, % at 12.5 µM; in the data active means inhibition above about 50%
Target sequence (O96028 whole entry, looked up): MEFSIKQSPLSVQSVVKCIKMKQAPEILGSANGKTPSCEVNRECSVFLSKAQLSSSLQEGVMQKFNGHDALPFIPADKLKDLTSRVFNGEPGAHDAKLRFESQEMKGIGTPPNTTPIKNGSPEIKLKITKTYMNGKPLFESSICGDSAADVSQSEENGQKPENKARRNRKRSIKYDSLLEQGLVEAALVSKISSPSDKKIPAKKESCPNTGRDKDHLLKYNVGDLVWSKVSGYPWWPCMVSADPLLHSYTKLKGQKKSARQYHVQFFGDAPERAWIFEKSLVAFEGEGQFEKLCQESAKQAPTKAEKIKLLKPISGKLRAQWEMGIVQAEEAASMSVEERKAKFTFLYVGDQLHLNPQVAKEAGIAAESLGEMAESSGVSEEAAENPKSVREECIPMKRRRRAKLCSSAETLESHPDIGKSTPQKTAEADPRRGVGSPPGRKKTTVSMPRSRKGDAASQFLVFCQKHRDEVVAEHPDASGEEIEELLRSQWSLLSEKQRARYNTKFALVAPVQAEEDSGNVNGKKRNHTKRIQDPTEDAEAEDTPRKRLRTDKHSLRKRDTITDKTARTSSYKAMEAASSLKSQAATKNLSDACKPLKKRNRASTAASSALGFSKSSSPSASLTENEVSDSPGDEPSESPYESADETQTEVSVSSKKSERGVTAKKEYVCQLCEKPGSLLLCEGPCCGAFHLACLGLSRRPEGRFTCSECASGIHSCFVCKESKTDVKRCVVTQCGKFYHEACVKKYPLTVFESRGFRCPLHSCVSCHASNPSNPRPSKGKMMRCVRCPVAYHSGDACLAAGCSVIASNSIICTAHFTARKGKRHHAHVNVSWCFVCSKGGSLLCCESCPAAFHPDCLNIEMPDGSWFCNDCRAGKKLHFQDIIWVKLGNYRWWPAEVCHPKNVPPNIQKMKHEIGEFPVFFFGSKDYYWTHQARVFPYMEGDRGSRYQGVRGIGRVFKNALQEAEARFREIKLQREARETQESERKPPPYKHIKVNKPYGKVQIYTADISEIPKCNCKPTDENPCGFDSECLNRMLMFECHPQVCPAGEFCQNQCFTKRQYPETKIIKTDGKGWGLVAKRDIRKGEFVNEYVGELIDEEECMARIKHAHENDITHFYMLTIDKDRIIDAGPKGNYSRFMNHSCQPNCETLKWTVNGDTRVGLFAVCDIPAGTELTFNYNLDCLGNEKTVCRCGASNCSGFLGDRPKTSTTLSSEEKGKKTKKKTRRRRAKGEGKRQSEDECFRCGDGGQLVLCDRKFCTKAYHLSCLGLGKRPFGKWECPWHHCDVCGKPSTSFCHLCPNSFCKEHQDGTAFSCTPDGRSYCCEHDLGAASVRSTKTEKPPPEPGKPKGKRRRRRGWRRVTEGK
miR-122 sensor: miR-122 Renilla sensor signal increase in Huh7, primary screen, miR-122 inhibitor project, cell-based, single point, plate reader; Huh7 miR-122 Renilla luciferase sensor, 48 h; neutral wells = 0, positive control = 100; activation (reporter increase), % at 12.5 µM; actives 0.3% (n = 340,000);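 active means mean replicate activation score at least 90 and every replicate individually at or above 90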;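 further: higher luciferase means less miR-122 activity so hits act as miR-122 inhibitors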
C2C12 statin: suppressors of statin myotoxicity in C2C12 myotubes, primary screen, cell-based, single point, plate reader; rescue of ATP level, % at 7.49 µM; AID 602340, 2012; C2C12 myotubes + simvastatin, ATP luminescence, 48 h; scaled: DMSO 0, geranylgeraniol control 100; actives 0.78% (n = 330,000);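 active means mean ATP rescue above about 67%, or every replicate alone reaching that limit, limit read from the data, passing the limit was not always enough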;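 further: myotubes were challenged with 10 µM simvastatin during compound exposure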
PglD inh: C. jejuni PglD acetyltransferase inhibitors, primary screen, biochemical, DTNB colorimetric, single point; purified PglD enzyme, DTNB colorimetric CoA detection; inhibition, % at 12.5 µM; actives 0.098% (n = 360,000); in the data active means inhibition above about 16%, passing the limit was not always enough
* hit, by the source's call; ? = inconclusive; . = not tested or not shown; [ ] = remark or other dose. Most compounds without a hit are left out; they make up all but 1.2% or so of the library.

SMILES | NSD2 HMT inh | miR-122 sensor | C2C12 statin | PglD inh
CCN(CC)CCNC(=O)Cn1nc(Cc2ccncc2)c2ccccc2c1=O | 2 | -11 | 3 | 1
CNCc1ccccc1Sc1cc(O)ccc1O | 50 | . | . | .
O=C(Cc1cccs1)Nc1nnc(Cc2ccccc2)s1 | 0 | -3 | 121* | 4
CCOC(=O)c1sc2nc(C)nc(NCc3ccccc3OC)c2c1C | 0 | -4 | -16 | 1
Cc1cc(C)n(-c2nc3ccccc3c(=O)n2OCCOc2ccccc2)n1 | 10 | 5 | 99* | -8
CCN1C(=O)c2cccc3c(S(=O)(=O)NCCc4c[nH]c5ccccc45)ccc1c23 | 2 | 498* | 10 | 9
COCCNC(=O)CN(C(=O)CCC(=O)Nc1nccs1)c1ccccc1OC | 2 | -1 | 109* | -2
Cc1cccc(Nc2nc(N)nc(CN3CCN(c4ccccc4)CC3)n2)c1 | 3 | -3 | -31 | -6
COC(=O)c1cccc(OCC(O)Cn2ccnc2)c1 (configuration not stated) | 2 | 10 | 109* | -3
O=C(C[C@@H]1CC[C@@H]2[C@H](COC[C@@H](O)CN2C(=O)Nc2ccccc2)O1)NCCc1ccncc1 | . | 8[16.7 µM] | -5 | -3
CC(C)(C)N=Cc1c(O)ccc2oc3c(c12)CCCC3 | 0 | -8 | 8 | 2
C[C@@H]1CN([C@@H](C)CO)C(=O)c2cc(NC(=O)CCCN(C)C)ccc2O[C@H]1CN(C)Cc1ccncc1 | . | 0[16.7 µM] | 0 | .
Cc1ccc(C(=O)NCc2ccc3c(c2)OCO3)cc1 | -1 | -1 | 47 | -1
O=C(COC(=O)c1ccccc1)Nc1ncc([N+](=O)[O-])s1 | 83* | -2 | -3 | -8
O=C(C[C@@H]1CC[C@H]2[C@@H](COC[C@@H](O)CN2C(=O)Nc2ccc(Cl)cc2)O1)NCc1ccncn1 | . | -1[16.7 µM] | -2 | -2
Cc1ccc(S(=O)(=O)Nc2ccc(-n3cnnn3)cc2)c(C)c1 | 4 | 149* | 2 | 0
OC(CN1C2=NCCN2c2ccccc21)c1ccccc1 (configuration not stated) | 0 | 5 | 4 | 11
Cn1c(=O)c2c(nc(NC3CCCCC3)n2CC(O)COc2ccccc2)n(C)c1=O (configuration not stated) | -1 | -5 | 81* | -3
O=C(/C=C/c1ccc2c(c1)OCO2)NCCSCc1ccc(Cl)cc1Cl | -5 | -1 | 35 | 2
CCOc1ccccc1NS(=O)(=O)c1ccc(-c2cnc(C3CC3)o2)cc1 | -3 | 127* | -52 | 2
COc1cc(NC(=O)CN(C)S(=O)(=O)c2ccc3c(c2)CC(C)N3C(C)=O)cc(OC)c1OC (configuration not stated) | -6 | 2 | 109* | -3
O=C(Nc1ccccc1F)N1CCCCN2[C@H](CO)[C@H](c3ccc(/C=C/c4ccccc4)cc3)[C@H]2C1 | . | -18[16.7 µM] | 0 | 4
C[C@@H]1CN([C@@H](C)CO)C(=O)c2cc(C#CC3CCCCC3)cnc2O[C@H]1CN(C)S(=O)(=O)c1ccc(F)cc1 | . | -6[16.7 µM] | ? | 3
Cc1ccc(C)c(S(=O)(=O)Nc2ccc(C(=O)N3CCCCC3)cc2)c1 | 1 | 109* | 0 | 0
CC(=O)Nc1ccc2nc(NC(=O)c3ccco3)sc2c1 | -2 | 17 | -11 | -1
SMILES | NSD2 HMT inh | miR-122 sensor | C2C12 statin | PglD inh
COc1ccccc1-n1cnc2cc(NCc3ccco3)ccc21 | 0 | 74 | 73* | 5
O=c1cc(-c2ccco2)oc2ccc(Cl)cc12 | -1 | 1 | 73* | 12
O=c1cc(/C=C/c2ccccc2)oc2ccccc12 | 1 | 40 | 138* | -7
CN(C)c1ccc(CNCCC(Cc2ccccc2)c2ccco2)cc1 (configuration not stated) | 57* | -1 | -12 | -8
CC=Cc1ccc2n(c1=O)C[C@@H]1[C@@H](CO)[C@H](C(=O)N3CCOCC3)N(Cc3ccccc3)[C@H]21 (mixture of isomers) | . | 1[16.7 µM] | -1 | 0
CC(=O)Oc1cccc(C(=O)Nc2ccccc2C(=O)N2CCCC2)c1 | . | 1 | 3 | -3
CC(=O)Nc1ccc(S(=O)(=O)NC2CC3CCC2C3)cc1 (configuration not stated) | -2 | 31 | 5 | 5
CC(=O)Nc1nonc1-n1nnc(C(=O)NCc2ccccc2)c1C | 0 | 266* | -1 | -2
CC(=O)N[C@@H]1CC[C@H](CC(=O)NCc2ccc(Cl)cc2)O[C@@H]1CO | . | . | 7 | 2
C[C@@H]1CN([C@@H](C)CO)C(=O)c2cc(-c3ccccc3)cnc2O[C@H]1CN(C)C | . | 5[16.7 µM] | 2 | -2
CCCc1cc(Nc2c(C)n(C)n(-c3ccccc3)c2=O)n2c(nc3ccccc32)c1C#N | -1 | -15 | 104* | 1
N#Cc1ccc(Oc2ccc(/C=N/O)cn2)cc1 | -2 | -8 | 122* | -3
CCOC(=O)c1cc(=O)n(Cc2ccccc2C)c2ccccc12 | -13 | -2 | 103* | -2
Cc1nnc(NC(=O)C2CCCN(S(=O)(=O)c3ccccc3C(F)(F)F)C2)s1 (configuration not stated) | . | 3 | -4 | -1
O=C(N[C@H]1CC[C@H](CC(=O)N2CCc3ccccc3C2)O[C@@H]1CO)C1CC1 | . | . | 3 | 3
C[C@@H]1CN([C@@H](C)CO)S(=O)(=O)c2ccc(C#CC3(O)CCCC3)cc2O[C@H]1CN(C)C(=O)Nc1ccccc1 | . | -1[16.7 µM] | -31 | 0
COCC#Cc1cnc2c(c1)C(=O)N([C@@H](C)CO)C[C@H](C)[C@H](CN(C)C(=O)Nc1ccccc1OC)O2 | . | -3[16.7 µM] | . | 1
CC(=O)c1cc2c(cc1NC(=O)c1c(-c3ccccc3)noc1C)OCO2 | 3 | -2 | 85* | 3
COc1cc(S(=O)(=O)N2CCN(c3ccccc3F)CC2)ccc1Cl | 0 | -2 | 78* | 0
Cc1ccnc2nc(C(=O)OCC(=O)c3ccccc3)nn12 | 0 | -1 | 112* | -4
Cc1ccc(-n2[nH]c(C)c(/C=N/Nc3ccc([N+](=O)[O-])cc3[N+](=O)[O-])c2=O)cc1C | 62* | . | . | .
C[C@@H]1CCCCO[C@@H](CN(C)Cc2ccccc2)[C@@H](C)CN([C@H](C)CO)C(=O)c2cc(NC(=O)c3ccncc3)ccc2O1 | . | -5[16.7 µM] | . | 7
C[C@@H]1CN([C@@H](C)CO)C(=O)c2cc(C#CC3CC3)cnc2O[C@@H]1CN(C)C(=O)C1CCCCC1 | . | -2[16.7 µM] | -1 | .
O=S(=O)(c1ccccc1)c1cc(O)ccc1O | 9 | 221* | 2 | 6
